Data taken from PubChem BioAssay (EPA / NIEHS).
“And” between values parts separate entries of the source, which are not always exact repeats. Identical values can stand only once. Inconclusive results are not listed. A structure can be active in one record and inactive in another. The source made the active and inactive calls. The calls were made as follows, unless noted: active = hit-call score of the fitted dose curve at least 0.9, where 1 is the maximum; inactive = score below 0.9.

Tests used:
[1] = ATG_Sox_CIS: Attagene CIS-FACTORIAL HepG2 Assay for human SRY-box transcription factor (SOX) (AID 2282960); details: HepG2 Attagene cis-factorial SOX reporter, mRNA; actives raise or lower the signal
Procedure, shortened: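 HepG2, cis reporter units, 24 h exposure. Reporter mRNA: RT-PCR → FAM labelling → HpaI → CE fluorescence. Bidirectional fit vs DMSO.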

[2] = molecular target: Transcription factor Sp1 (Homo sapiens) (UniProt P08047); assay: ATG_Sp1_CIS: Attagene CIS-FACTORIAL HepG2 Assay for human Specificity Protein 1 (Sp1) (AID 2282961); details: HepG2 Sp1 cis-reporter transcription, actives raise or lower the signal
Transcription factor Sp1 (Homo sapiens), sequence (P08047 whole entry, looked up, the tested form may be a part): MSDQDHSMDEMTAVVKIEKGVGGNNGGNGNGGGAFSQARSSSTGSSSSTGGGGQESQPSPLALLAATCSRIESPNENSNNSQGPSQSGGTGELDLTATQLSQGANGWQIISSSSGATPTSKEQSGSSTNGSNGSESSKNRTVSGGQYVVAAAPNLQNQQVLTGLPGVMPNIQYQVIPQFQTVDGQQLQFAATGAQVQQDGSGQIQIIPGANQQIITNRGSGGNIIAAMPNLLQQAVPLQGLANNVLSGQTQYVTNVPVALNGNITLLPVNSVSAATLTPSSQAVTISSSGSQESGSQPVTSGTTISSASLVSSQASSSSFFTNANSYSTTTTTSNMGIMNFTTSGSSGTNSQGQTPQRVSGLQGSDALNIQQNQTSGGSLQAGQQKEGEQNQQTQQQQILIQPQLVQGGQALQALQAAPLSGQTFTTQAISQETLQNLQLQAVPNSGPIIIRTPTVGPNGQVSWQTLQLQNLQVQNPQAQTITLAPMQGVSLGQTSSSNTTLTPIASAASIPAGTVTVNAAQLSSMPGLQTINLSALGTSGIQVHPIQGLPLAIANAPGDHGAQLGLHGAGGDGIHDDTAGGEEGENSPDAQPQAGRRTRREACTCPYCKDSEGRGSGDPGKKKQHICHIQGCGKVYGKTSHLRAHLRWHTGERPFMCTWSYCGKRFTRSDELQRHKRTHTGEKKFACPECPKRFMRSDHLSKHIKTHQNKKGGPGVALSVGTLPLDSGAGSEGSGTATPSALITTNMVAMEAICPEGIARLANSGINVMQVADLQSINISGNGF
Procedure, shortened: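 Liver-derived HepG2 cells, cis-element reporter library, 24 h treatment; RNA isolated, cDNA amplified with reporter-specific primers, FAM-labeled fragments sized on capillary analyzer. DMSO baseline, bidirectional curve fit.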

[3] = ATG_SREBP_CIS: Attagene CIS-FACTORIAL HepG2 Assay for human Sterol Regulatory Element Binding (SREBP) (AID 2282962); details: HepG2 Attagene cis-factorial SREBP reporter, mRNA; actives raise or lower the signal
Procedure, shortened: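 mRNA induction of transfected cis-promoter reporters in HepG2 cells, 24 h post-dose. Detection: RT-PCR with 6-FAM-labelled products, HpaI digest, capillary electrophoresis. DMSO served as negative control and baseline.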

[4] = molecular target: Signal transducer and activator of transcription 3 (Homo sapiens) (UniProt P40763); assay: ATG_STAT3_CIS: Attagene CIS-FACTORIAL HepG2 Assay for human Signal Transducer and Activator of Transcription 3 (STAT3) (AID 2282963); details: HepG2, Attagene cis-factorial STAT3 reporter transcription; actives raise or lower the signal
Signal transducer and activator of transcription 3 (Homo sapiens), sequence (P40763 whole entry, looked up): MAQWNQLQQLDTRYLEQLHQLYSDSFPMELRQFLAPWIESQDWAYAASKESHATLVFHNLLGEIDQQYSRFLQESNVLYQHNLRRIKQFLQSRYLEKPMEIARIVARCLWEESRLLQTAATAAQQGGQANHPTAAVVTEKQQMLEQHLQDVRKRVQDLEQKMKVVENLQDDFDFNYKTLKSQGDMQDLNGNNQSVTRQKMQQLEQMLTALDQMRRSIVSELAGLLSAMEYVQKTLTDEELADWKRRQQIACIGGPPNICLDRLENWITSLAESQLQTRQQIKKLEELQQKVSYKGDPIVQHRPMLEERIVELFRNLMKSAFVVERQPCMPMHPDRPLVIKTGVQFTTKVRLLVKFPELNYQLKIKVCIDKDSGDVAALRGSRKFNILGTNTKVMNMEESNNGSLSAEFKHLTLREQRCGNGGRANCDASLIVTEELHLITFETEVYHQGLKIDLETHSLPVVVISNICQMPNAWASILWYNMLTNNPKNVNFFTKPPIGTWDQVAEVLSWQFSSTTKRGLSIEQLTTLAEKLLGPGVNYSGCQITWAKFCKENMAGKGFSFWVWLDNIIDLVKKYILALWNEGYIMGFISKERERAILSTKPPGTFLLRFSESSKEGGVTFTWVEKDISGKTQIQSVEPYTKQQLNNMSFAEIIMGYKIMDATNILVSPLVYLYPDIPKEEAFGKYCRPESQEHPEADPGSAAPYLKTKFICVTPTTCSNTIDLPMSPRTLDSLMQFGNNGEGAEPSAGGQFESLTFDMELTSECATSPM
Procedure, shortened: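 HepG2 cells transiently transfected with multiple cis-element-driven reporter units report endogenous transcription factor activity. After 24 h compound exposure, reporter mRNA is measured by RT-PCR, 6-FAM labelling, HpaI digestion and capillary electrophoresis. Fitted bidirectionally versus DMSO.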

[5] = ATG_TA_CIS: Attagene CIS-FACTORIAL HepG2 Assay for human TA Basal Promoter (AID 2282964); details: HepG2 Attagene CIS-factorial TA basal promoter reporter; actives raise or lower the signal
Procedure, shortened: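 Fluorescence from labelled RT-PCR reporter fragments, separated by capillary electrophoresis, gives the signal. Cells: HepG2 transiently carrying multiple reporter units, 24 h chemical dosing. Gain or loss relative to DMSO.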

[6] = ATG_TCF_b_cat_CIS: Attagene CIS-FACTORIAL HepG2 Assay for human T-Cell-Factor with beta-catenin (TCF/b-cat) (AID 2282965); details: HepG2 TCF/beta-catenin cis-reporter transcription, actives raise or lower the signal
Procedure, shortened: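 HepG2, transient MRTU transfection, cis-element-driven reporters (endogenous TFs). 24 h compound exposure. Readout: reporter mRNA by RT-PCR + 6-FAM primer extension, HpaI digest, capillary electrophoresis. Gain/loss fit vs DMSO baseline.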

[7] = ATG_TAL_CIS: Attagene CIS-FACTORIAL HepG2 Assay for human TAL Basal Promoter (AID 2282966); details: HepG2 Attagene cis-factorial TAL promoter reporter; actives raise or lower the signal;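 also: background control endpoint measuring basal TAL promoter reporter mRNA not a specific factor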
Procedure, shortened: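 Steps: transfect HepG2 with multiple reporter transcription units; dose 24 h; isolate RNA, reverse-transcribe, PCR-amplify, label with 6-FAM, digest with HpaI; resolve by capillary electrophoresis. Bidirectional fitting against DMSO baseline.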

[8] = ATG_TGFb_CIS: Attagene CIS-FACTORIAL HepG2 Assay for human Transforming Growth Factor (TGF) (AID 2282967); details: HepG2 Attagene CIS TGFb reporter, mRNA transcription; actives raise or lower the signal
Procedure, shortened: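 Bidirectional fitting relative to DMSO gave the endpoint. Underlying data: reporter mRNA from HepG2 cells carrying transiently transfected cis-regulated reporter constructs, harvested 24 h after dosing and analyzed by RT-PCR and capillary electrophoresis.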

[9] = ATG_VDRE_CIS: Attagene CIS-FACTORIAL HepG2 Assay for human Vitamin D Receptor Element (VDRE) (AID 2282968); details: HepG2 VDRE cis-reporter transcription, actives raise or lower the signal
Procedure, shortened: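 Transiently transfected HepG2 cells carrying cis-regulated reporter transcription units were exposed for 24 h. Reporter mRNA was measured by RT-PCR with fluorescent labelling and capillary electrophoresis, and fitted in both directions against DMSO.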

[10] = molecular target: Nuclear receptor subfamily 1 group I member 3 (Homo sapiens) (UniProt Q14994); assay: ATG_CAR_TRANS: Attagene TRANS-FACTORIAL HepG2 Assay for human Constitutive Androstane Receptor (CAR) (AID 2282969; active = hit-call score of the fitted dose curve at least 0.9, where 1 is the maximum;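 also: activators raise reporter mRNA above DMSO so AC50 marks induction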); details: HepG2 Attagene TRANS-FACTORIAL CAR reporter
Nuclear receptor subfamily 1 group I member 3 (Homo sapiens), sequence (Q14994 whole entry, looked up, the tested form may be a part): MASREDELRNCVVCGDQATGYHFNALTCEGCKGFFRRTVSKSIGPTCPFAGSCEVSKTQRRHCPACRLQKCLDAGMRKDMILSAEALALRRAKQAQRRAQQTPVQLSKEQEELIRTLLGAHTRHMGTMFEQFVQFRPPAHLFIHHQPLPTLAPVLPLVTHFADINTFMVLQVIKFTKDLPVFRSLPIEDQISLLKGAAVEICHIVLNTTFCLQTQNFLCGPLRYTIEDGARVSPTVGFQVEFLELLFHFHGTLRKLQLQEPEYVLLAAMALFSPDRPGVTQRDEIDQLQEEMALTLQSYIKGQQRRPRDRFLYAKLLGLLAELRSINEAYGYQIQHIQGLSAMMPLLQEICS
Procedure, shortened: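 HepG2 cells transiently transfected with GAL4-UAS reporter units; TRANS format reads activity of exogenous chimeric NR-Gal4 protein. After 24 h dosing, reporter mRNA quantified by RT-PCR, 6-FAM labelling and capillary electrophoresis; gain of signal fitted against DMSO.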

[11] = molecular target: Estrogen receptor (Homo sapiens) (UniProt P03372); assay: ATG_ERa_TRANS: Attagene TRANS-FACTORIAL HepG2 Assay for human Estrogen Receptor alpha (ERa) (AID 2282970; active = hit-call score of the fitted dose curve at least 0.9, where 1 is the maximum); details: HepG2 Attagene TRANS ERa GAL4 reporter, mRNA
Estrogen receptor (Homo sapiens), sequence (P03372 whole entry, looked up, the tested form may be a part): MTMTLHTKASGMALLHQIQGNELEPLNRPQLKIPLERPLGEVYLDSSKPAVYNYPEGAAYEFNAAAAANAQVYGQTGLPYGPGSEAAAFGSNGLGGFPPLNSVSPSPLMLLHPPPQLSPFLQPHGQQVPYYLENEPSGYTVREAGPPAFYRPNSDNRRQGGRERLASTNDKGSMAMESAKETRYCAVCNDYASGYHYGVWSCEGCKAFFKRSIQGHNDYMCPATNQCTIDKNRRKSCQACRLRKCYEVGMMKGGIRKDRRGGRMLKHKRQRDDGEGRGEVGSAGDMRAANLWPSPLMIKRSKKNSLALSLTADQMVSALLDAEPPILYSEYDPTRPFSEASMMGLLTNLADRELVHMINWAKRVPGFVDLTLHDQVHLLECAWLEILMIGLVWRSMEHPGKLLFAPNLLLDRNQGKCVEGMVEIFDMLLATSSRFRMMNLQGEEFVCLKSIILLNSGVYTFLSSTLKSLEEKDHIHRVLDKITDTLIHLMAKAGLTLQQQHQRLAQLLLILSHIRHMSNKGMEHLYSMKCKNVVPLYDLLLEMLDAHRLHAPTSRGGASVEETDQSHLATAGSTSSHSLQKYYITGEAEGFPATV
Procedure, shortened: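 Multiplexed cell-based reporter format in HepG2: chimeric ERa-Gal4 protein drives GAL4-UAS reporter transcription. Fluorescent reporter mRNA quantified by capillary electrophoresis 24 hours after dosing; endpoint fitted as signal gain against DMSO.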

[12] = molecular target: X-box-binding protein 1 (Homo sapiens) (UniProt P17861); assay: ATG_Xbp1_CIS: Attagene CIS-FACTORIAL HepG2 Assay for human X-box Binding Protein 1 (XBP1) (AID 2282972); details: HepG2 XBP1 cis-element reporter, Attagene multiplex; actives raise or lower the signal
X-box-binding protein 1 (Homo sapiens), sequence (P17861 whole entry, looked up, the tested form may be a part): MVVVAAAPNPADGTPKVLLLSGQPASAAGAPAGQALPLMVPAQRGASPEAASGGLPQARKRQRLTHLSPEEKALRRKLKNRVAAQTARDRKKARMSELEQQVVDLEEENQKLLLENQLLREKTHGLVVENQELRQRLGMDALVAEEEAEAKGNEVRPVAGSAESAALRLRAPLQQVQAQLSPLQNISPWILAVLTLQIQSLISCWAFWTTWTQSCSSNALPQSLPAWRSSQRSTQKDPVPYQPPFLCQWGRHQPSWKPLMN
Procedure, shortened: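 Fluorescence-labelled cDNA fragments from reporter transcripts, separated by capillary electrophoresis, give the signal. Source: HepG2 cells transfected with promoter-driven reporter units, harvested 24 h post-dose. DMSO served as reference for bidirectional curve fitting.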

[13] = ATG_M_19_TRANS: Attagene TRANS-FACTORIAL HepG2 Assay for M19 Transcription Factor (Internal Marker) (AID 2282974; active = hit-call score of the fitted dose curve at least 0.9, where 1 is the maximum); details: HepG2 Attagene TRANS-FACTORIAL M19 internal marker reporter
Procedure, shortened: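 Transfected HepG2 (GAL4-UAS MRTUs), 24 h compound, TriZol RNA, DNase-treated RT, reporter PCR, FAM label, HpaI digest, CE fluorescence; gain vs DMSO.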

[14] = molecular target: Bile acid receptor (Homo sapiens) (UniProt Q96RI1); assay: ATG_FXR_TRANS: Attagene TRANS-FACTORIAL HepG2 Assay for Farnesoid X Receptor (FXR) (AID 2282979; active = hit-call score of the fitted dose curve at least 0.9, where 1 is the maximum;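 also: hits raise reporter mRNA above DMSO so AC50 marks FXR activation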); details: HepG2 Attagene TRANS FXR-GAL4 reporter transcription
Bile acid receptor (Homo sapiens), sequence (Q96RI1 whole entry, looked up, the tested form may be a part): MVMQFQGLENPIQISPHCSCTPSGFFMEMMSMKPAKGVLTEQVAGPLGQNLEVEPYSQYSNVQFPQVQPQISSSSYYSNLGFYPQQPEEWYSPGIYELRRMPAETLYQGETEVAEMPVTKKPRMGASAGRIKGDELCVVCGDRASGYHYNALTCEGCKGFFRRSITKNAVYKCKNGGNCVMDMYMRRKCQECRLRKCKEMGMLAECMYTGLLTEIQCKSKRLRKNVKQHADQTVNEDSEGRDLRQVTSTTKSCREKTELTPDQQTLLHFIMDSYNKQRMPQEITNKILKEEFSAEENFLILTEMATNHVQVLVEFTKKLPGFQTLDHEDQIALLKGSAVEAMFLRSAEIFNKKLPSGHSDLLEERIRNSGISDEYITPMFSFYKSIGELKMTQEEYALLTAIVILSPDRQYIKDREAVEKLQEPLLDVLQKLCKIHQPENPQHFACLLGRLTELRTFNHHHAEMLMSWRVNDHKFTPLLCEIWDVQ
Procedure, shortened: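 After 24 h chemical treatment of transfected HepG2 cells, GAL4-UAS reporter transcripts driven by an exogenous FXR-GAL4 fusion were measured by RT-PCR and capillary electrophoresis. Increases over DMSO were fitted.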

[15] = molecular target: Oxysterols receptor LXR-alpha (Homo sapiens) (UniProt Q13133); assay: ATG_LXRa_TRANS: Attagene TRANS-FACTORIAL HepG2 Assay for human Liver X Receptor alpha (LXRa) (AID 2282980; active = hit-call score of the fitted dose curve at least 0.9, where 1 is the maximum); details: HepG2 Attagene TRANS reporter, LXRa transactivation
Procedure, shortened: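 In this multiplexed TRANS system, compounds act on HepG2 cells carrying GAL4-UAS reporter units and a receptor-GAL4 fusion for 24 h. Induced reporter RNA is amplified, fluorescently labelled and sized by capillary electrophoresis, with DMSO as baseline.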

[16] = ATG_GAL4_TRANS: Attagene TRANS-FACTORIAL HepG2 Assay for GAL4 (Internal Marker) (AID 2282976; active = hit-call score of the fitted dose curve at least 0.9, where 1 is the maximum); details: HepG2 Attagene TRANS GAL4 internal marker reporter
Procedure, shortened: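 Liver HepG2 line bearing multiplexed GAL4-UAS reporter constructs; 24 h chemical treatment. Transcripts were quantified as fluorescent fragments on capillary electrophoresis after RT-PCR and HpaI cut, with activity fitted upward from DMSO.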

[17] = molecular target: Glucocorticoid receptor (Homo sapiens) (UniProt P04150); assay: ATG_GR_TRANS: Attagene TRANS-FACTORIAL HepG2 Assay for human Glucocorticoid Receptor (GR) (AID 2282978; active = hit-call score of the fitted dose curve at least 0.9, where 1 is the maximum;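 also: activators score as hits since higher reporter transcript over DMSO is fitted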); details: HepG2 Attagene TRANS GR reporter, mRNA transcription
Glucocorticoid receptor (Homo sapiens), sequence (P04150 whole entry, looked up): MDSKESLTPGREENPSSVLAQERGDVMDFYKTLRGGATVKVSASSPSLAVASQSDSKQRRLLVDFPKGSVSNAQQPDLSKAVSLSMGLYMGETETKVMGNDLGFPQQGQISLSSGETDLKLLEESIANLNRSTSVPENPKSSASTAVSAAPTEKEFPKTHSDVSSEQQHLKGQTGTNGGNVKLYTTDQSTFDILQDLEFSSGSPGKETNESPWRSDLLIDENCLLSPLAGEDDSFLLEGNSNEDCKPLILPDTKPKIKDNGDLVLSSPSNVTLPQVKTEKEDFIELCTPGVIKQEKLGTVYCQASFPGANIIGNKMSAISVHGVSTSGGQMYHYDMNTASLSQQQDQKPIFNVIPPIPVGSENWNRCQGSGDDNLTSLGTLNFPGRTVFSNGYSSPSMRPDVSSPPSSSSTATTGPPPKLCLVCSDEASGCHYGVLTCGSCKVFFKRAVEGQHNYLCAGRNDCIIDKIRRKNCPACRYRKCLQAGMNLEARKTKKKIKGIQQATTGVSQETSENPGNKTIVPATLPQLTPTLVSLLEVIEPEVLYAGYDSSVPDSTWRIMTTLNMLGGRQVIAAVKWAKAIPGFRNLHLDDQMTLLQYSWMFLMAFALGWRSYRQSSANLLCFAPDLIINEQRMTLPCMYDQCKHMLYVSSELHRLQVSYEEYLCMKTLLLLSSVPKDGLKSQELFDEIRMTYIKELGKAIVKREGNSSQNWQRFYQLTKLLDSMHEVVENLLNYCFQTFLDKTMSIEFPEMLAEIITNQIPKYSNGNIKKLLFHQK
Procedure, shortened: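 After 24 h incubation with test chemical, transfected HepG2 cells were lysed for RNA; reporter cDNA was amplified, FAM-labelled, HpaI-digested and sized on a capillary analyser. Signal gain relative to DMSO was scored.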

[18] = molecular target: Steroid hormone receptor ERR1 (Homo sapiens) (UniProt P11474); assay: ATG_ERRa_TRANS: Attagene TRANS-FACTORIAL HepG2 Assay for human Estrogen-Related Receptor alpha (ERRa) (AID 2282971; active = hit-call score of the fitted dose curve at least 0.9, where 1 is the maximum); details: HepG2 Attagene TRANS reporter, ERRa transactivation
Steroid hormone receptor ERR1 (Homo sapiens), sequence (P11474 whole entry, looked up, the tested form may be a part): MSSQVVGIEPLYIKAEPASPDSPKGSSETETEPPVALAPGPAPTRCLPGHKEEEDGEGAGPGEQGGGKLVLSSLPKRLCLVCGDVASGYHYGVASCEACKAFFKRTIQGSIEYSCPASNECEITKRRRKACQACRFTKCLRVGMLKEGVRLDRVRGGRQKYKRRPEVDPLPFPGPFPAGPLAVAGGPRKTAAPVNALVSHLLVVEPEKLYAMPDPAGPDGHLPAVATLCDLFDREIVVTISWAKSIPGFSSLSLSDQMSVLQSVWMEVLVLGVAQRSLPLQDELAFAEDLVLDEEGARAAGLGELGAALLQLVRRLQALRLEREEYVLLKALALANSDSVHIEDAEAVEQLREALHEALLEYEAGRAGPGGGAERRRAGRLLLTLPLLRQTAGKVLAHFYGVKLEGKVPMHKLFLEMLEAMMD
Procedure, shortened: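 Signal gain relative to DMSO for an ERRa-Gal4 chimeric receptor, read as reporter mRNA by RT-PCR/capillary electrophoresis. Human HepG2 liver cells, transient multiplex reporter transfection, 24 h chemical exposure.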

[19] = molecular target: Estrogen-related receptor gamma (Homo sapiens) (UniProt P62508); assay: ATG_ERRg_TRANS: Attagene TRANS-FACTORIAL HepG2 Assay for human Estrogen-Related Receptor gamma (ERRg) (AID 2282977; active = hit-call score of the fitted dose curve at least 0.9, where 1 is the maximum;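 also: hits increase reporter signal over DMSO so potencies reflect activators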); details: HepG2 Attagene TRANS reporter, ERRg transactivation
Estrogen-related receptor gamma (Homo sapiens), sequence (P62508 whole entry, looked up, the tested form may be a part): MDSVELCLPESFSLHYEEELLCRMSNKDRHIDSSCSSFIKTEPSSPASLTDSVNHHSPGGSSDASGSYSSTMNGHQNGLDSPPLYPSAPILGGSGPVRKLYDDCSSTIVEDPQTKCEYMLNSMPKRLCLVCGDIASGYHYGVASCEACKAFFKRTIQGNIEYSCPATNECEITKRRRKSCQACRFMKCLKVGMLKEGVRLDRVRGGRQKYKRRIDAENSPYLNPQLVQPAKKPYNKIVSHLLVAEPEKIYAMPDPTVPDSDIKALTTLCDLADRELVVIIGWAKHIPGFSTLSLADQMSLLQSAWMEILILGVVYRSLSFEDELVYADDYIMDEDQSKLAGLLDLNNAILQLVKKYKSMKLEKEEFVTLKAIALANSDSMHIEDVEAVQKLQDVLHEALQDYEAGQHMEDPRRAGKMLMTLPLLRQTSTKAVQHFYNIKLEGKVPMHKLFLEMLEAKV
Procedure, shortened: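 HepG2 cells transiently transfected with multiplexed GAL4-UAS reporter units driven by chimeric NR-Gal4 proteins; 24 h exposure. Reporter mRNA quantified by RT-PCR, fluorescent labelling, HpaI digestion and capillary electrophoresis; gain of signal vs DMSO.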

Measured: AC50

c1csc(-c2ccc(-c3cccs3)s2)c1
active: [5] 4.42 µM | [8] 6.2 µM | [9] 3.41 µM | [10] 6.62 µM | [11] 4.23 µM | [12] 2.54 µM
not listed: [16] | [17] | [18] | [19]
inactive: all other assays above

O=c1oc2ccccc2c(O)c1C(CC(O)c1ccc(-c2ccc(Br)cc2)cc1)c1ccccc1 (stereo not given)
inactive: [1] | [2] | [3] | [4] | [5] | [7] | [8] | [11] | [12] | [13] | [16] | [14]
active: [2] 14.4 µM | [3] 8.18 µM | [5] 13.7 µM | [6] 21.1 µM and 11.5 µM | [7] 41.7 µM | [9] 22.4 µM and 8.54 µM | [12] 41.7 µM | [17] 173 µM

COC(F)(C(F)(F)C(F)(F)F)C(F)(C(F)(F)F)C(F)(F)F (stereo not given)
not listed: [19]
inactive: all other assays above

C#CCO
not listed: [11] | [13] | [14] | [15] | [17] | [18] | [19]
inactive: all other assays above

COP(=S)(OC)Oc1cc(Cl)c(I)cc1Cl
active: [1] 33.4 µM | [2] 33.4 µM | [3] 37.3 µM | [6] 48.6 µM | [9] 24.7 µM | [12] 38.6 µM
not listed: [11] | [16] | [17] | [18] | [19]
inactive: all other assays above

Cc1c([N+](=O)[O-])c(C)c([N+](=O)[O-])c(C(C)(C)C)c1[N+](=O)[O-]
active: [9] 1.84 µM | [11] 7.73 µM | [12] 100 µM
not listed: [14] | [15] | [16] | [17] | [18]
inactive: all other assays above

Nc1ccc(-c2ccccc2)cc1
active: [11] 14.8 µM
not listed: [13] | [14] | [15] | [16] | [17] | [18] | [19]
inactive: all other assays above

CC(C)(C)c1cc([N+](=O)[O-])cc(C(C)(C)C)c1O
active: [8] 26.3 µM | [9] 3.16 µM | [12] 4.78 µM
not listed: [16] | [17]
inactive: all other assays above

C=C(C)C(=O)OCCCCOC(=O)C(=C)C
not listed: [10] | [14] | [15] | [17] | [19]
inactive: all other assays above

CCCCCCCCCCCCOS(=O)(=O)O
active: [4] 11.1 µM
inactive: [1] | [2] | [3] | [4] | [5] | [6] | [7] | [8] | [12] | [13] | [16] | [17]

CC(C)(C)c1ccc(CCOc2ncnc3ccccc23)cc1
not listed: [12] | [15] | [16] | [17] | [18] | [19]
inactive: all other assays above

COC(=O)c1cc(Oc2ccc(Cl)cc2Cl)ccc1[N+](=O)[O-]
active: [5] 27.1 µM | [8] 66.8 µM | [9] 10.8 µM
not listed: [13] | [16] | [17] | [18] | [19]
inactive: all other assays above

Cc1cccc(N=Nc2ccc(N(C)C)cc2)c1
active: [9] 19.8 µM
not listed: [13] | [14] | [15] | [16] | [17] | [18]
inactive: all other assays above

O=C(NC(=O)c1c(F)cccc1F)Nc1ccc(Cl)cc1
not listed: [16] | [17] | [18] | [19]
inactive: all other assays above

C=C(C)[C@@H]1CC=C(C=O)CC1
not listed: [10] | [12] | [13] | [16] | [17] | [19]
inactive: all other assays above

CC(F)(F)CC(F)(F)F
not listed: [11] | [13] | [18] | [19]
inactive: all other assays above

O=S1OC[C@@H]2[C@H](CO1)[C@]1(Cl)C(Cl)=C(Cl)[C@@]2(Cl)C1(Cl)Cl (stereo not given in full)
active: [9] 6.07 µM | [11] 3.77 µM
not listed: [12] | [13] | [15] | [16] | [18] | [19]
inactive: all other assays above
